# Data: ChEMBL document CHEMBL2218924, “A broad activity screen in support of a chemogenomic map for kinase signalling research and drug discovery” (Biochem J, 2013)
# Key:
# [1] = molecular target: T1, Serine/threonine-protein kinase TBK1 (Homo sapiens) (UniProt Q9UHD2); details: at 10 µM
# T1 sequence (whole entry): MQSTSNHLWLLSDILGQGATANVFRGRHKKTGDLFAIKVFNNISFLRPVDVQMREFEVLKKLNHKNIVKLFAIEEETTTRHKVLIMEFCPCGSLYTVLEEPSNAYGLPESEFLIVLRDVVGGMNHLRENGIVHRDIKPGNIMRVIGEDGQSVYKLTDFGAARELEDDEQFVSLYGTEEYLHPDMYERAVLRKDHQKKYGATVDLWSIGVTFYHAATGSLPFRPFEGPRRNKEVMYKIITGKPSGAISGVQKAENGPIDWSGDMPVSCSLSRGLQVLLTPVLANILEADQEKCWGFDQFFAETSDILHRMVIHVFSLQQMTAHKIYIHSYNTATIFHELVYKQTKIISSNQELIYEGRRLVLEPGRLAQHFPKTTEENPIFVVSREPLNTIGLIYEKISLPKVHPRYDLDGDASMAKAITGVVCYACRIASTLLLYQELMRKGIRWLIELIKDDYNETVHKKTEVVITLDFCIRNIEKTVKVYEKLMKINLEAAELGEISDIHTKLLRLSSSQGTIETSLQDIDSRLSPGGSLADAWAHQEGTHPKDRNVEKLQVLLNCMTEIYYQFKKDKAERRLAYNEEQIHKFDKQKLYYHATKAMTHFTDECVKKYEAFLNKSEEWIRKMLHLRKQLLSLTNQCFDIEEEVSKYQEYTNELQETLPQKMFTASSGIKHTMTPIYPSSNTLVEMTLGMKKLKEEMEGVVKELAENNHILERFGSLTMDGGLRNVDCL
# [2] = molecular target: T2, Inhibitor of nuclear factor kappa-B kinase subunit alpha (Homo sapiens) (UniProt O15111); details: at 1 µM
# T2 sequence (whole entry): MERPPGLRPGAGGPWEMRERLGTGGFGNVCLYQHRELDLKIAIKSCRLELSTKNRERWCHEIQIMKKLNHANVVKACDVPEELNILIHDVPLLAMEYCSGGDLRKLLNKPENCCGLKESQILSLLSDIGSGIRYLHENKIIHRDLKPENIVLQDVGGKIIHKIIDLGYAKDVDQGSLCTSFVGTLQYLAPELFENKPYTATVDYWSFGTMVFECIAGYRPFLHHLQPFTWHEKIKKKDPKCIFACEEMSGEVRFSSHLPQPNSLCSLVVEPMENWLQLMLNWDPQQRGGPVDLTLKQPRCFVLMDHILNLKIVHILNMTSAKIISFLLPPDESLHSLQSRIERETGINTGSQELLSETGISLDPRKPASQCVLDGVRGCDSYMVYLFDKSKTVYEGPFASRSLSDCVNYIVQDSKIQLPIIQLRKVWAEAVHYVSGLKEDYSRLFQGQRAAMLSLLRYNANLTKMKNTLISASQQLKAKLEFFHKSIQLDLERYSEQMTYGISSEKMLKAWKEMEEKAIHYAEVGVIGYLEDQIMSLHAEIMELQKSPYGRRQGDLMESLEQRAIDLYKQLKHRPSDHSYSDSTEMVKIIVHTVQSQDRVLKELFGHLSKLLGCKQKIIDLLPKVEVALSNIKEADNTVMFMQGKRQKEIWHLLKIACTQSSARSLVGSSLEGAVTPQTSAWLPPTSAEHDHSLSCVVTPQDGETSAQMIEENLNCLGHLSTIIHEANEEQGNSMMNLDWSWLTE
# [3] = molecular target: T2, Inhibitor of nuclear factor kappa-B kinase subunit alpha (Homo sapiens); details: at 10 µM
# [4] = molecular target: Insulin receptor (Homo sapiens) (UniProt P06213); details: at 1 µM
# Insulin receptor (Homo sapiens), sequence (P06213 28-758 limits assumed): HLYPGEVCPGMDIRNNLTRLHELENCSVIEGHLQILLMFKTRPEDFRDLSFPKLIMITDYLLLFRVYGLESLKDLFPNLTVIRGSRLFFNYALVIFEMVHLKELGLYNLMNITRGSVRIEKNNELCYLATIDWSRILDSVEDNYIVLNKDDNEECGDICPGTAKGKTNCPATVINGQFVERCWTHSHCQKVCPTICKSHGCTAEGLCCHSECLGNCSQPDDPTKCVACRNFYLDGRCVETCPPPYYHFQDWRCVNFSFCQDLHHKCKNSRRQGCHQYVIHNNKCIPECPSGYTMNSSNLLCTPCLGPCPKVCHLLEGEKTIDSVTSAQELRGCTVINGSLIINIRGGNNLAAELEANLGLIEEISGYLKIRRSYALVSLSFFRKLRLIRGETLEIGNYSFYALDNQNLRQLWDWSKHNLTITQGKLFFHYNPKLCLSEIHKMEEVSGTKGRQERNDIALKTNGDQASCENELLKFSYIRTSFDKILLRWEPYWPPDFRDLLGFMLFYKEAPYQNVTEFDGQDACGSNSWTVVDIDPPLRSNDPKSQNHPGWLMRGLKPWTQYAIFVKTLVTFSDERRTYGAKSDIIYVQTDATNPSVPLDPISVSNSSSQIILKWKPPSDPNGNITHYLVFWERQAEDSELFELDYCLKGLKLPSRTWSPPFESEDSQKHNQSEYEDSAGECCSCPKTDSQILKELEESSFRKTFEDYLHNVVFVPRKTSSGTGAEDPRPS
# Insulin receptor (Homo sapiens), sequence (P06213 763-1382 limits assumed): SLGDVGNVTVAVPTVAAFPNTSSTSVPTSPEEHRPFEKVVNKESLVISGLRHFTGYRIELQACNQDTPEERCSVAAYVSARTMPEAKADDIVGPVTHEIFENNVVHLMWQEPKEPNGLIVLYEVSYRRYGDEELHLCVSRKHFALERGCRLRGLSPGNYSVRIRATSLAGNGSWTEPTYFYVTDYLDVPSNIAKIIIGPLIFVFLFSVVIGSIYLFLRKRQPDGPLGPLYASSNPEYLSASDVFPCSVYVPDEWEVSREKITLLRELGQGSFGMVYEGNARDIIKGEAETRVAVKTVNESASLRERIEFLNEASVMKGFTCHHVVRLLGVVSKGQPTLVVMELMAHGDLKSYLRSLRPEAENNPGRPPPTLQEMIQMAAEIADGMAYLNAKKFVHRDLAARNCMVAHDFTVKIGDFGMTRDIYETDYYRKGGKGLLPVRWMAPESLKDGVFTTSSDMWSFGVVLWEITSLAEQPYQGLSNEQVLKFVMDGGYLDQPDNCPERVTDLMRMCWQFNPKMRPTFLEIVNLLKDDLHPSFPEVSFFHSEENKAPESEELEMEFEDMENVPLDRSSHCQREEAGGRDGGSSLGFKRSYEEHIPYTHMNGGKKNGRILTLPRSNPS
# [5] = molecular target: Insulin receptor (Homo sapiens) (UniProt P06213); details: at 10 µM
# [6] = molecular target: Insulin receptor (Homo sapiens) (UniProt P06213); details: at 1 µM; remark: listed apart in the source
# [7] = molecular target: Insulin receptor (Homo sapiens) (UniProt P06213); details: at 10 µM; remark: listed apart in the source
# [8] = molecular target: Interleukin-1 receptor-associated kinase 1 (Homo sapiens) (UniProt P51617); details: at 1 µM
# Interleukin-1 receptor-associated kinase 1 (Homo sapiens), sequence (P51617 whole entry, looked up): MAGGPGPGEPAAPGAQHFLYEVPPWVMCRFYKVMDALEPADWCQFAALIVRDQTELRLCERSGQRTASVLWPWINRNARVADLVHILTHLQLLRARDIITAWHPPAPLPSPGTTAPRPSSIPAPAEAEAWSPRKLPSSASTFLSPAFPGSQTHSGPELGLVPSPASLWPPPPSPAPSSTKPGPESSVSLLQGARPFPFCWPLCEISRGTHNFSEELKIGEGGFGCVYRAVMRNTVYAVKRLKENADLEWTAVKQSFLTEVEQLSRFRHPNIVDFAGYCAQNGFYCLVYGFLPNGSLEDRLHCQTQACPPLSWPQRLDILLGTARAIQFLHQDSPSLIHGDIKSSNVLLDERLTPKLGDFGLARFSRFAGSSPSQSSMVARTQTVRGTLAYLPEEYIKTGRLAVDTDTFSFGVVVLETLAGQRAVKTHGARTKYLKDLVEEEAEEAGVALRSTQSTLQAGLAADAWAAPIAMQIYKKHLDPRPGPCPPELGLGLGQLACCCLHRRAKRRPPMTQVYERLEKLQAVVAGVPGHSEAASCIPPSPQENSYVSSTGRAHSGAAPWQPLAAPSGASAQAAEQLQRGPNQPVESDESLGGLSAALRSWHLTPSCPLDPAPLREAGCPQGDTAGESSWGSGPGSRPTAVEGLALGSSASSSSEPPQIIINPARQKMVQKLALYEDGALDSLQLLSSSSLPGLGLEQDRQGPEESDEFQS
# [9] = molecular target: Interleukin-1 receptor-associated kinase 1 (Homo sapiens) (UniProt P51617); details: at 10 µM
# [10] = molecular target: T3, Interleukin-1 receptor-associated kinase 4 (Homo sapiens) (UniProt Q9NWZ3); details: at 1 µM
# T3 sequence (whole entry): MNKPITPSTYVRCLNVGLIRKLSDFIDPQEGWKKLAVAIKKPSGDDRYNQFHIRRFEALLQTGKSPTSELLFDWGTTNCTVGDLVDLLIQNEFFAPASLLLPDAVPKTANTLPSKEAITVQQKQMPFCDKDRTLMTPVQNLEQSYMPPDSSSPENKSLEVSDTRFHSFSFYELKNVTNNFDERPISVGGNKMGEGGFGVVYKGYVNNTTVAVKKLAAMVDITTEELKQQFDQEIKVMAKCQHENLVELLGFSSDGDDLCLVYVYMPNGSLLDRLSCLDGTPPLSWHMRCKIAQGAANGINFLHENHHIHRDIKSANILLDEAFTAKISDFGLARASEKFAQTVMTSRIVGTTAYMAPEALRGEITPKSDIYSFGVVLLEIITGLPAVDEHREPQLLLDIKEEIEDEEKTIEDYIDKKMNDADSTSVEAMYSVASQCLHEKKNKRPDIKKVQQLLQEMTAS
# [11] = molecular target: T3, Interleukin-1 receptor-associated kinase 4 (Homo sapiens); details: at 10 µM
# [12] = molecular target: Insulin receptor-related protein (Homo sapiens) (UniProt P14616); details: at 1 µM
# Insulin receptor-related protein (Homo sapiens), sequence (P14616 27-742 limits assumed): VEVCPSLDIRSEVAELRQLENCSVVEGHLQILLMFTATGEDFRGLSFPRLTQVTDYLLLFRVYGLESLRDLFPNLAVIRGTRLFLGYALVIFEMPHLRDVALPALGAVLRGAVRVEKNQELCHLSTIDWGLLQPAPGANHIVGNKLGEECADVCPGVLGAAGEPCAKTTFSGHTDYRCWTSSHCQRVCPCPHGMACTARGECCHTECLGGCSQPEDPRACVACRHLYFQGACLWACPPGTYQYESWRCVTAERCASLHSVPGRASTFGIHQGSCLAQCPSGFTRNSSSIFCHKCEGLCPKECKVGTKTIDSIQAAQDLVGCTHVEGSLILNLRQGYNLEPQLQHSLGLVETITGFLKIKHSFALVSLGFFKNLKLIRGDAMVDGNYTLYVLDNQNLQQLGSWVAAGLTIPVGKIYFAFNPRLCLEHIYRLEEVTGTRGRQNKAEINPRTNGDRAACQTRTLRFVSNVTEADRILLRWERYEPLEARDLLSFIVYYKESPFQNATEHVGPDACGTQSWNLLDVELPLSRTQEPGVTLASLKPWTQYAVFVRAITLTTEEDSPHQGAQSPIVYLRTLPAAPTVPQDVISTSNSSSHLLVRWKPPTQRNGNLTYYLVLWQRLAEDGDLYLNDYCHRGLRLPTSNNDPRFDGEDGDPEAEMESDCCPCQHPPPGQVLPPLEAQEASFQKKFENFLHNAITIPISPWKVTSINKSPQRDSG
# Insulin receptor-related protein (Homo sapiens), sequence (P14616 747-1297 limits assumed): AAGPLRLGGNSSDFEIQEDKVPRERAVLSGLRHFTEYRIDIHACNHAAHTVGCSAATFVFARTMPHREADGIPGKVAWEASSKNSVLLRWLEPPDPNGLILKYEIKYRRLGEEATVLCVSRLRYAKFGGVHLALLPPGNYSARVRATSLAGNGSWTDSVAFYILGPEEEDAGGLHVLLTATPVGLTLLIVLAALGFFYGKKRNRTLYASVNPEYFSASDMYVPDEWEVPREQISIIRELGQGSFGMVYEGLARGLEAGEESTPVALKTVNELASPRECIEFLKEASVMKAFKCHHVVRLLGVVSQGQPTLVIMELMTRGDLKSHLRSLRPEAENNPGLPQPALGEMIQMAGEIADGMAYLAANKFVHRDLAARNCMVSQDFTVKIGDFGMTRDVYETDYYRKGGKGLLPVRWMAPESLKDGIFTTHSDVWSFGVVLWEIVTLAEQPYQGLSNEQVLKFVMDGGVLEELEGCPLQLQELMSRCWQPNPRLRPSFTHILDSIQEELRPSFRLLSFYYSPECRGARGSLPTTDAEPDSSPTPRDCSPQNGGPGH
# [13] = molecular target: Insulin receptor-related protein (Homo sapiens) (UniProt P14616); details: at 10 µM
# [14] = molecular target: T4, Tyrosine-protein kinase ITK/TSK (Homo sapiens) (UniProt Q08881); details: at 1 µM
# T4 sequence (whole entry): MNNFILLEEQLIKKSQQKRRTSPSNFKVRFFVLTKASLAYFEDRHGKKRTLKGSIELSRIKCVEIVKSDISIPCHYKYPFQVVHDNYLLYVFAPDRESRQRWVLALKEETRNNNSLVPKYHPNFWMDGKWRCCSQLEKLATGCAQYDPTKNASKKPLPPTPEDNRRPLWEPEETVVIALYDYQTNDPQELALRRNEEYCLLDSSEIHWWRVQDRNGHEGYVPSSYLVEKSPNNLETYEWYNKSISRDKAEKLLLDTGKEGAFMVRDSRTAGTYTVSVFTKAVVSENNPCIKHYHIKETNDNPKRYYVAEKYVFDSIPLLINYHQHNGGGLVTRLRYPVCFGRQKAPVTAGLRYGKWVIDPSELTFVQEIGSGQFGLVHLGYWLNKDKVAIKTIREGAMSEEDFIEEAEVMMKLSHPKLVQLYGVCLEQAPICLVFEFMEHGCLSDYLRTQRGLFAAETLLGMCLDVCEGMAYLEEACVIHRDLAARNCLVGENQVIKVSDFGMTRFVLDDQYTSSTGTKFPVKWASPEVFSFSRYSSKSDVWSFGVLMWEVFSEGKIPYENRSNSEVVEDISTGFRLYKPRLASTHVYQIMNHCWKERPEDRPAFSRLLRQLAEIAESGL
# [15] = molecular target: T5, TGF-beta receptor type-1 (Homo sapiens) (UniProt P36897); details: at 1 µM
# T5 sequence (whole entry): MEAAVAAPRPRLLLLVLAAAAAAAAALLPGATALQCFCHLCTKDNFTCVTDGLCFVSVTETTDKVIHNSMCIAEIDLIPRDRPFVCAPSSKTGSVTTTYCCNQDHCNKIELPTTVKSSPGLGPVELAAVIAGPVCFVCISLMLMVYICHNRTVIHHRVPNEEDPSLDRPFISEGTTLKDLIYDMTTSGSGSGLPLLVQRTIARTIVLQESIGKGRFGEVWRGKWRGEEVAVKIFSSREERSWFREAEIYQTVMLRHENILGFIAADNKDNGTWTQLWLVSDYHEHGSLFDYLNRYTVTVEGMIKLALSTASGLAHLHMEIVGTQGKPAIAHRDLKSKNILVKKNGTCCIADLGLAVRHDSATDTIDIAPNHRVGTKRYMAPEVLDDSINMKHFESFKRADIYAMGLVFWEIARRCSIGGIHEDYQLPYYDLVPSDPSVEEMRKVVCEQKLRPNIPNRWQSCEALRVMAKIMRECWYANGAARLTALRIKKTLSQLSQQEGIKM
# [16] = molecular target: T5, TGF-beta receptor type-1 (Homo sapiens); details: at 10 µM
# [17] = molecular target: Insulin-like growth factor 1 receptor (Homo sapiens) (UniProt P08069); details: at 10 µM
# Insulin-like growth factor 1 receptor (Homo sapiens), sequence (P08069 31-736 limits assumed): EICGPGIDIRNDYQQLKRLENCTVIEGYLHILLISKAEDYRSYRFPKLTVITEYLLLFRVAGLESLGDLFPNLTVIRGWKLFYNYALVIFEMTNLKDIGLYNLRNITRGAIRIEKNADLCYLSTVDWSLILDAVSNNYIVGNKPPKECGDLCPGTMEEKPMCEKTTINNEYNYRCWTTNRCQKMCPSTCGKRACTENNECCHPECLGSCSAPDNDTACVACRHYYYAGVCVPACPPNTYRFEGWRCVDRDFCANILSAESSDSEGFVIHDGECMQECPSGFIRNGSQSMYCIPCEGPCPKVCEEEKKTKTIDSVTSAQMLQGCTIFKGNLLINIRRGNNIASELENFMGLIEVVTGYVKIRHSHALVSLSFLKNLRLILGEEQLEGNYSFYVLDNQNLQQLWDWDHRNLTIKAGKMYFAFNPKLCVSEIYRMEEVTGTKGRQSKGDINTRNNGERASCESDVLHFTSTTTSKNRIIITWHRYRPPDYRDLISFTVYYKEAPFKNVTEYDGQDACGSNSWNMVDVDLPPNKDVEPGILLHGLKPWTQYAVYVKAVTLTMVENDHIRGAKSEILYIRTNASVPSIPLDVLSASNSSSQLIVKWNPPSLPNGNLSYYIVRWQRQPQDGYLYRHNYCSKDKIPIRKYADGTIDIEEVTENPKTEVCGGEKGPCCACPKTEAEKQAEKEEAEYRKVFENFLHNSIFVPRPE
# Insulin-like growth factor 1 receptor (Homo sapiens), sequence (P08069 741-1367 limits assumed): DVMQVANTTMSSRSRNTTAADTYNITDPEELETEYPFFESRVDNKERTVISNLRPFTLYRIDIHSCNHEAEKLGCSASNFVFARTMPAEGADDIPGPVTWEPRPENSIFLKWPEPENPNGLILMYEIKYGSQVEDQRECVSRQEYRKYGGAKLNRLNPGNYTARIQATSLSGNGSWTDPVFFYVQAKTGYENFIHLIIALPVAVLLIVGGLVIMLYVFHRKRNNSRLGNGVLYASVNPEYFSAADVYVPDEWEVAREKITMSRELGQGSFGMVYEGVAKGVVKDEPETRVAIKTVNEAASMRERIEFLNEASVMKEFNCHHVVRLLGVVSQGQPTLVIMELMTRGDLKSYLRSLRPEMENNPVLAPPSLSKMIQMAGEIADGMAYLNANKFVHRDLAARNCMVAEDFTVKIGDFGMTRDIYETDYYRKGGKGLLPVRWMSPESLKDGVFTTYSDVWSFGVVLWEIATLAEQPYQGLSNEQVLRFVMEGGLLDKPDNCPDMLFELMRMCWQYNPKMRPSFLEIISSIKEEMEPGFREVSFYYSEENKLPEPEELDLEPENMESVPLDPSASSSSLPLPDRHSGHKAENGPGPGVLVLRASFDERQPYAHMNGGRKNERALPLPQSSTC
# [18] = molecular target: Insulin-like growth factor 1 receptor (Homo sapiens) (UniProt P08069); details: at 1 µM
# [19] = molecular target: T6, Inhibitor of nuclear factor kappa-B kinase subunit beta (Homo sapiens) (UniProt O14920); details: at 1 µM
# T6 sequence (whole entry): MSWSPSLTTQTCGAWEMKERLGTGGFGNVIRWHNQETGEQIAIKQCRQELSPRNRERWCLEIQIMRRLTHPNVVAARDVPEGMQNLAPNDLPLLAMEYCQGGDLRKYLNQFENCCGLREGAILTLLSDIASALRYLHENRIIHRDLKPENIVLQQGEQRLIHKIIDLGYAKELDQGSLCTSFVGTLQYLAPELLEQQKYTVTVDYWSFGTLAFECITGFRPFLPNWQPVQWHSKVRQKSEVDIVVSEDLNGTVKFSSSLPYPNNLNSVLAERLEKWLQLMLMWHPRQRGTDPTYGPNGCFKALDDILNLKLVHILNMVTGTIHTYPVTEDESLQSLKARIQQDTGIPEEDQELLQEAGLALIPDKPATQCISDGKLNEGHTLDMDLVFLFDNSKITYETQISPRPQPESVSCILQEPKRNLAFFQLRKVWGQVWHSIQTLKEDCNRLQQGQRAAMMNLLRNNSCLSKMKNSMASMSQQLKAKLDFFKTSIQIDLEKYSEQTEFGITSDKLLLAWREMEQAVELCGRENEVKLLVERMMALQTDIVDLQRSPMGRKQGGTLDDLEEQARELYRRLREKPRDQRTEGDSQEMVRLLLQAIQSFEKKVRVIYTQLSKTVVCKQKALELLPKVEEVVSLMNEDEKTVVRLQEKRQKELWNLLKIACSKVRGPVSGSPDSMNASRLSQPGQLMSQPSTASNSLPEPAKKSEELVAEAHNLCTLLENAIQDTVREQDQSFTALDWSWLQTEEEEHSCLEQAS
# [20] = molecular target: T6, Inhibitor of nuclear factor kappa-B kinase subunit beta (Homo sapiens); details: at 10 µM
structure (smiles),measurement,setting,value
CCOC(=O)c1c(C)[nH]c(/C=C2\C(=O)Nc3ccccc32)c1C,residual activity,[1],85%
same,residual activity,[2],96%
same,residual activity,[3],88%
same,residual activity,[4],93%
same,residual activity,[5],96%
same,residual activity,[6],84%
same,residual activity,[7],93%
same,residual activity,[8],94%
same,residual activity,[9],99%
same,residual activity,[10],97%
same,residual activity,[11],49%
same,residual activity,[12],93%
same,residual activity,[13],81%
same,residual activity,[14],79%
O=C(Nc1nc2ccccc2n1CCN1CCOCC1)c1cccc([N+](=O)[O-])c1,residual activity,[1],60%
same,residual activity,[15],76%
same,residual activity,[8],11%
same,residual activity,[9],16%
same,residual activity,[10],13%
same,residual activity,[11],15%
same,residual activity,[14],74%
O=C(Nc1ccc(Cl)cc1)c1ccccc1NCc1ccncc1,residual activity,[4],100%
same,residual activity,[5],79%
same,residual activity,[6],102%
same,residual activity,[7],100%
O=C1Nc2ccccc2/C1=C\c1c(Cl)[nH]c2ccccc12,residual activity,[1],43%
same,residual activity,[16],74%
same,residual activity,[11],69%
O=C1NC(=O)C(c2c[nH]c3ccccc23)=C1c1c[nH]c2ccccc12,residual activity,[1],14%
same,residual activity,[17],76%
same,residual activity,[5],62%
same,residual activity,[6],100%
same,residual activity,[10],81%
same,residual activity,[11],27%
same,residual activity,[12],120%
same,residual activity,[13],37%
same,residual activity,[14],100%
CCN(CC)CCNC(=O)c1c(C)[nH]c(/C=C2\C(=O)Nc3ccc(Cl)cc32)c1C,residual activity,[1],1%
same,residual activity,[18],30%
same,residual activity,[17],3%
same,residual activity,[3],65%
same,residual activity,[19],98%
same,residual activity,[4],32%
same,residual activity,[5],6%
same,residual activity,[6],8%
same,residual activity,[7],0%
same,residual activity,[8],9%
same,residual activity,[9],0%
same,residual activity,[10],22%
same,residual activity,[11],7%
same,residual activity,[12],13%
same,residual activity,[13],0%
same,residual activity,[14],21%
NC(=O)c1ccc(-c2nc(-c3ccc4c(c3)OCCO4)c(-c3ccccn3)[nH]2)cc1,residual activity,[1],72%
same,residual activity,[11],97%
same,residual activity,[12],124%
COc1ccc(CNC(=O)Nc2ncc([N+](=O)[O-])s2)cc1,residual activity,[1],59%
same,residual activity,[2],111%
same,residual activity,[3],113%
same,residual activity,[19],109%
same,residual activity,[20],108%
same,residual activity,[9],103%
same,residual activity,[10],72%
same,residual activity,[11],78%
c1ccc(-c2cnc(Nc3ccc(OCCN4CCCC4)cc3)s2)cc1,residual activity,[1],23%
same,residual activity,[16],74%
same,residual activity,[2],77%
same,residual activity,[3],66%
same,residual activity,[19],116%
same,residual activity,[9],42%
same,residual activity,[10],124%
same,residual activity,[11],80%
same,residual activity,[12],135%
same,residual activity,[13],65%
same,residual activity,[14],81%
CSc1nc(-c2ccc(F)cc2)c(-c2ccnc(NC(C)c3ccccc3)c2)[nH]1 (configuration not stated),residual activity,[1],77%
same,residual activity,[3],95%
same,residual activity,[4],126%
same,residual activity,[5],93%
same,residual activity,[6],102%
same,residual activity,[7],98%
same,residual activity,[10],23%
same,residual activity,[11],13%
same,residual activity,[13],73%
same,residual activity,[14],70%
Fc1ccc(-c2nc3n(c2-c2ccncc2)CCS3)cc1,residual activity,[1],89%
same,residual activity,[12],128%
